High-throughput results from PubChem BioAssay.
VP16 counter: counter-screen for ROR gamma inhibitors: Gal4-VP16 reporter. Drosophila S2 Gal4-VP16 UAS-luciferase, luminescence, 20 h. Potency, µM (highest dose often 53.6 µM), inactives show top-dose activity, negative = inhibition, usual class: inhibitors. 310,000 compounds, 3.5% hits. AID 2546;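 also: Gal4-VP16 expression switched on by copper sulfate through the metallothionein promoter; potency is read from the fitted curve at half-maximal effect; nearly all actives have a fitted effect of over 50% in size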
RORg inh: inhibitors of mouse ROR gamma transcriptional activity. Drosophila S2 Gal4-RORgamma UAS-luciferase reporter, 20 h. Potency, µM (series often up to 53.6 µM), without a hit: at the highest dose activity change, negative = inhibition, usual class: inhibitors. 310,000 compounds, 5.4% hits; also: potency is read from the fitted curve at half-maximal effect; nearly all actives have a fitted effect of over 60% in size
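Schneider cells (Drosophila), stable Gal4 DBD–ROR gamma + UAS-luc; 1 hr cmpd preincubation; Cu2+ induction 700 uM final; 20 hr ambient; luminescence.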
CtBP-E1A inh: inhibitors of CtBP/E1A interaction. AID 651724. AlphaScreen GST-E1A/His-CtBP binding, 1536-well; active compounds read low. activity change, % (concentration not given with the values). 340,000 compounds, 0.49% hits; in the data active = activity change below about -65%; inconclusive = mostly about -30% to -63%
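In 5 uL wells, 23 nL compound meets equimolar GST-E1A and His-CtBP (5X stock 125 nM each) for 2 h, 37 °C. Beads (5X, 50 ug/mL) then 1 h, 37 °C, dark.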
Six1-Eya2 inh: Six1/Eya2 interaction inhibition | AlphaScreen GST-Six1/His-Eya2 binding, biochemical; active compounds read low | activity change, % (concentration not given with the values) | 360,000 compounds, 0.56% hits | AID 651725; in the data active = activity change below about -65%; inconclusive = mostly about -30% to -63%
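Six1/Eya2 binding was read as AlphaScreen signal after compounds were pinned into GST-Six1 plus His-tagged Eya2 (5X stock 250/500 nM) in pH 8.0 Tris/NaCl/TCEP buffer, beads added, then incubated 1 h, 37 C, dark.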
PKM2 act: PKM2 (human) enzyme activation; purified PKM2, Kinase-Glo ATP luminescence, activation; response scale: 0% is enzyme alone, no compound; Potency, µM (titrated, usually from 57.5 µM), for the others: at the top dose activation, actives largely listed as activators; 260,000 compounds, 0.34% hits; also: potency is read from the fitted curve at half-maximal effect; nearly all actives have a fitted effect of over 55% in size
Target sequence (P14618 whole entry, looked up): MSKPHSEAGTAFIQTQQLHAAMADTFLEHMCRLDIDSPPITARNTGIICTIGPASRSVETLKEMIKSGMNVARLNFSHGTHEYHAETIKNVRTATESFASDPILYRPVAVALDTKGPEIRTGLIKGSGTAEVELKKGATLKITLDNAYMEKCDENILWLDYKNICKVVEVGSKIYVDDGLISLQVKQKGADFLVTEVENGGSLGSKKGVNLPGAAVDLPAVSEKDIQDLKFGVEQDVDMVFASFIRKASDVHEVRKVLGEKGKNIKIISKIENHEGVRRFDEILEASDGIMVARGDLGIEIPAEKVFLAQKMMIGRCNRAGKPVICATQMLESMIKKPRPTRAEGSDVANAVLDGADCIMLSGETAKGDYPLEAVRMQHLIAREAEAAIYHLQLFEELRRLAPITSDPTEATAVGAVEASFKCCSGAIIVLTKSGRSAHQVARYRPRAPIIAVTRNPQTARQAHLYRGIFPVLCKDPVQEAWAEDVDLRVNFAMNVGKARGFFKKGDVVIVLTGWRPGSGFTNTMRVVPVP
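Purified hPK-M2 (>95% pure) converted ADP (0.1 mM final) to ATP with 0.5 mM PEP in 50 mM imidazole pH7.2, KCl, MgCl2, Tween 20, BSA; 1 h at room temperature. ATP detected by Kinase-Glo luminescence.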
* hit, by the source's call; [ ] = another dose, or the depositor's remark. Rows were chosen to be rich in hits. Some 5.6% of all compounds tested hit in one or more screens of this group. Unless noted, calls follow the shape of the dose curve; as a rule, active = well fitted curve in the direction sought with a large enough effect; inconclusive = small, poorly fitted or top-dose-only effect, or another doubt; inactive = no such curve, though single readings can be large; an effect the other way counts as inactive or inconclusive. % is scaled to controls: 0 for no effect and ±100 for the full control effect.

`CCNC(=S)N/N=C/c1cc(Br)cc(Br)c1OC` gave VP16 counter 2.5µM*, RORg inh 1.1µM*, CtBP-E1A inh -1, Six1-Eya2 inh -4 and PKM2 act 2%.
Screening Cc1cc(/C=N/n2c(COc3ccccc3C)nc3ccccc3c2=O)c(O)c([N+](=O)[O-])c1 returned VP16 counter 35µM*, RORg inh 14µM*, CtBP-E1A inh -73*, Six1-Eya2 inh -68* and PKM2 act 5%.
Screening O=C(CCNC(=O)c1ccc(Br)cc1)Nc1ccc(S(=O)(=O)Nc2ncccn2)cc1 returned CtBP-E1A inh 9 and Six1-Eya2 inh -2.
Screening COc1ccc(CCNC(=O)c2cc([N+](=O)[O-])cc([N+](=O)[O-])c2)cc1OC returned VP16 counter 8%, RORg inh -26%, CtBP-E1A inh 0 and Six1-Eya2 inh -3.
`O=C1c2ccccc2C(=O)C12OC2c1ccc(Cl)cc1Cl` (stereo not drawn) gave VP16 counter inconclusive, RORg inh 10µM*, CtBP-E1A inh 8, Six1-Eya2 inh 12 and PKM2 act -3%.
CC(C)C(=O)Nc1ccc(NC(=O)c2cccc3c(Br)cccc23)cc1 was read as VP16 counter -1%, RORg inh -1%, CtBP-E1A inh 4 and Six1-Eya2 inh -7.
For CC(=O)c1c(C)[nH]c(C(=O)Nc2cccc(S(=O)(=O)N(C)C)c2)c1C the results were VP16 counter inconclusive, RORg inh 10%, CtBP-E1A inh -5, Six1-Eya2 inh -9 and PKM2 act inconclusive.
For COCCCNC1=C(Cl)C(=O)c2ccccc2C1=O the results were VP16 counter -18%, RORg inh -28%, CtBP-E1A inh -20, Six1-Eya2 inh inconclusive and PKM2 act -7%.
For CCCCCC(=O)N1C[C@@H](O)[C@H](n2cc(-c3ccc(F)cc3)nn2)C[C@@H]1c1ccccc1 the results were CtBP-E1A inh 1 and Six1-Eya2 inh 0.
`Cc1c(F)cccc1NS(=O)(=O)c1ccc2c(c1)n(C)c(=O)c(=O)n2C` gave VP16 counter -5%, RORg inh -13%, CtBP-E1A inh 12, Six1-Eya2 inh 4 and PKM2 act 0.71µM*.
Cn1c(N)c(C(=O)CSc2nnc(NC3CCCCC3)s2)c(=O)n(C)c1=O was read as CtBP-E1A inh -25 and Six1-Eya2 inh inconclusive.
Cc1cc(C)c2nc(Nc3nc(CSc4nc5ccccc5[nH]4)cc(=O)[nH]3)nc(C)c2c1 was read as CtBP-E1A inh -12 and Six1-Eya2 inh -5.
`Cc1ccc(/C=N/Nc2nncn2N)cc1` gave VP16 counter 13µM*, RORg inh inconclusive, CtBP-E1A inh -28 and Six1-Eya2 inh 18.
S=C1NCCc2ccccc2C1c1ccccc1Cl (stereo not drawn) was read as VP16 counter 3.5µM*, RORg inh 7.9µM*, CtBP-E1A inh -8, Six1-Eya2 inh -11 and PKM2 act 12%.
For CCCn1nc(C(=O)NCc2ccc3c(c2)OCO3)c2ccccc2c1=O the results were VP16 counter -7%, RORg inh 22%, CtBP-E1A inh 12, Six1-Eya2 inh 13 and PKM2 act 1%.
O=C(Nc1nccs1)c1cc(-c2ccccn2)nc2c(Cl)cccc12 was read as VP16 counter 6.3µM*, RORg inh 5µM*, CtBP-E1A inh -3, Six1-Eya2 inh -10 and PKM2 act 10%.
`COc1ccc(CC(=O)N2N=C(C)CC2(O)c2cccnc2)cc1OC` (stereo not drawn) gave VP16 counter inconclusive, RORg inh 11µM*, CtBP-E1A inh 24, Six1-Eya2 inh 9 and PKM2 act 0%.
`S=c1nc(-c2cccc(Cl)c2)[nH][nH]1` gave VP16 counter inconclusive, RORg inh 13µM*, CtBP-E1A inh 4, Six1-Eya2 inh -11 and PKM2 act -9%.
`CCN(CC)c1ccc(/C=N/NC(=O)c2ccoc2C)cc1` gave VP16 counter inconclusive, RORg inh 20µM*, CtBP-E1A inh -3, Six1-Eya2 inh -5 and PKM2 act -73%.
Screening Cc1ccc2nc(NC(=O)c3cc(-c4ccco4)nc4ccccc34)sc2c1 returned VP16 counter inconclusive, RORg inh 18µM*, CtBP-E1A inh -10, Six1-Eya2 inh 1 and PKM2 act -7%.
`COC(=O)C1=C(C)N(c2ccc(Cl)c(Cl)c2)C(=O)C1` gave VP16 counter 13µM*, RORg inh 4.5µM*, CtBP-E1A inh 0, Six1-Eya2 inh -3 and PKM2 act 8%.
`COc1ccc(N2CCN(C(=S)Nc3ccccc3OC)CC2)cc1` gave VP16 counter 4%, RORg inh inconclusive, CtBP-E1A inh -11, Six1-Eya2 inh -27 and PKM2 act 1%.
`O=C(N[C@@H]1CC[C@H](CCn2cc(-c3ccccn3)nn2)O[C@@H]1CO)c1ccncc1` gave CtBP-E1A inh -20 and Six1-Eya2 inh -76*.
Screening COc1ccc(-c2csc(C(C)(O)c3cccc(F)c3)n2)cc1 (stereo not drawn) returned CtBP-E1A inh -2 and Six1-Eya2 inh 5.
COc1ccc2c(c1)oc(=O)c1cc(OC)ccc12 was read as VP16 counter -16%, RORg inh 0%, CtBP-E1A inh 5, Six1-Eya2 inh 9 and PKM2 act -1%.
`CS(=O)(=O)c1nc(-c2ccccc2)cc(-c2ccccc2)c1C#N` gave VP16 counter inconclusive, RORg inh 10µM*, CtBP-E1A inh 8, Six1-Eya2 inh 0 and PKM2 act 0%.
For O=C(COCc1cc(-c2ccc3c(c2)OCO3)on1)N1CCN(c2ccccc2)CC1 the results were VP16 counter 5%, RORg inh 5%, CtBP-E1A inh inconclusive and Six1-Eya2 inh -22.
For O=C(NC(=S)N1CCN(C/C=C/c2ccccc2)CC1)c1ccc(Cl)nc1 the results were VP16 counter 0.32µM*, RORg inh 0.11µM*, CtBP-E1A inh 0, Six1-Eya2 inh -10 and PKM2 act -7%.
